# Rows were chosen to be rich in hits. Some 0.35% of all compounds tested hit in one or more screens of this group.
# RGS4 inhibitor = blocks human RGS4-accelerated GTP hydrolysis. actives 0.039% (n = 390,000). Transcreener GDP fluorescence polarization, RGS4-accelerated GTP hydrolysis. P49798. Potency, µM (titrated, usually from 114 µM), hits mostly inhibitors; further: nearly all actives have a fitted effect of over 75% in size
# Target sequence (P49798 whole entry, looked up): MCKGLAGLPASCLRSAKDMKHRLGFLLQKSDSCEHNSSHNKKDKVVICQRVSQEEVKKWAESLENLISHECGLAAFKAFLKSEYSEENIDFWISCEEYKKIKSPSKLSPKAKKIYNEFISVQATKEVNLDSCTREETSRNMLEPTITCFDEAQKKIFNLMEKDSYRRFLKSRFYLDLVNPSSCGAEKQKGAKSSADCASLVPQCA
#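 MLSMR compounds (23 nl, pin-transferred) preincubated 10 min at room temperature with a 500nM (2x) first reagent, then RGS4 at 900nM (2x) plus Transcreener GDP mix added; fluorescence polarization (620/688 nm) read before and after 90 min at 30 °C.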
# A-T KAP1 phos = candidate therapy for ataxia-telangiectasia | Potency, µM (titrated, usually from 57.5 µM), most hits filed as activators | F2112 A-T fibroblasts, KAP-1 phosphorylation AlphaLISA; neocarzinostatin DNA damage 30 min before lysis | AID 485349 | actives 0.19% (n = 320,000); further: nearly all actives have a fitted effect of over 45% in size
#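 ATM-like activity read as KAP-1 phosphorylation via AlphaLISA donor/acceptor antibody pairs after lysis and 6 hr at 25C. Cells were ATM-null patient fibroblasts (F2112, hTERT), dosed 60 min, then exposed to the DSB inducer NCS for 30 min.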
# LDHA inh = inhibitors of human lactate dehydrogenase A. P00338. AID 1347041. actives 0.15% (n = 480,000). activity change, % (values are at about 110 or 230 µM). purified LDHA, NADH/diaphorase-resazurin fluorescence; stronger effect = lower value; in the data active means activity change below about -30%; inconclusive means mostly about -25% to -30%
#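 LDH5 2 nM; NADH 0.06 mM, pyruvate 0.2 mM; 200 mM Tris pH 7.4, EDTA, Tween-20; 5 min RT. Detection: diaphorase 0.133 mg/mL + resazurin 37 µM, fluorescence ex540/em590 at 0 and 20 min; normalized to enzyme-free and DMSO wells.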
# Anesthetic bind = candidate novel general anesthetic via apoferritin binding; P02791; apoferritin/1-aminoanthracene competitive binding, fluorescence; Potency, µM (top dose mostly 77.5 µM), hits mostly inhibitors; actives 0.074% (n = 350,000); AID 485281; further: nearly all actives have a fitted effect of over 20% in size
# Target sequence (P02791 2-175 limits assumed): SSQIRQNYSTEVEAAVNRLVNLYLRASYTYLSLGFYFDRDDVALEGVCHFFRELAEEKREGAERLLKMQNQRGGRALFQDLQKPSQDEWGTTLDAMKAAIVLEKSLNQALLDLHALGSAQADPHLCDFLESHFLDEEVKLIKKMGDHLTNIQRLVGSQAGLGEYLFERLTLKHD
#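 Horse-spleen apoferritin (10 uM) in 50% saturated 1-aminoanthracene in PBS was incubated 10 min at room temperature with compound. Fluorescence (ex 380, em 535 nm) was normalized to free and bound 1-AMA, with concentration-response fitted by a four-parameter Hill equation.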
# Hits are given with their value; - = inactive; ? = inconclusive; . = not tested or not shown; ! = not confirmed by another sample; [ ] = another dose, or the depositor's remark. Unless noted, the call rests on the fitted dose curve; in most records, active means well fitted curve in the direction sought with a large enough effect; inconclusive means small, poorly fitted or top-dose-only effect, or another doubt; inactive means no such curve, though single readings can be large; an effect the other way counts as inactive or inconclusive.
SMILES,RGS4 inhibitor,A-T KAP1 phos,LDHA inh,Anesthetic bind
C=C[C@@]1(C)CC(=O)[C@@]2(O)[C@@]3(C)[C@@H](O)CCC(C)(C)[C@@H]3[C@H](OC(=O)CCN(C)C)[C@H](OC(C)=O)[C@@]2(C)O1,8.4µM,.,.,.
COc1ccc2nc(C)cc(Nc3ccc(C(=O)O)cc3)c2c1,-,10µM,-,-
C=C[C@]1(C)CC(=O)[C@@]2(O)[C@@]3(C)C(O)CCC(C)(C)C3C(O)C(OC(C)=O)[C@@]2(C)O1 (stereo partly drawn),.,.,.,-
O=C(CN1CCN(S(=O)(=O)c2ccc3ccccc3c2)CC1)N1CCc2ccccc2C1,-,-,-,-
CCN1CCN(CCCOc2ccccc2-c2ccccc2)CC1,-,-,-,-
Cc1ccccc1NCc1ccc([N+](=O)[O-])s1,-,-,-,8.9µM
CN1CC[n+]2cnc3ccccc3c21,-,-,-33,-
Cc1ccc(-n2c3nc(=O)[nH]c(=O)c-3cc3ccc(Cl)cc32)c(C)c1,.,.,-,.
Cc1ccn2c(NC3CCCCC3)c(-c3cccc(-c4cccc(Cl)c4)c3)nc2c1,-,25.1µM,-,.
CC1(C)CCC[C@]2(C)[C@H]3CC(=O)O[C@]3(C)CC[C@@H]12,-,-,-,-
NNC(=O)CNC(=O)c1cccc(Br)c1,-,-,-,28µM
CC1=NN(c2ccccc2)C(=O)/C1=C\C=C\c1ccccc1,-,-,-,-
CCCCOc1ccc(CNC(=O)c2cnc3sc(N4CCOCC4)nn3c2=O)cc1,-,.,-,4.47µM
Cc1ccc(C(=O)NCCc2c[nH]c3ccccc23)c(C)c1,-,25.1µM,-,-
CC(=O)N(/N=C/c1ccc([N+](=O)[O-])o1)c1nc2ccccc2c(=O)n1-c1ccccc1,-,13µM,-,-
Cc1cc([N+](=O)[O-])ccc1NCc1ccc2ccccc2c1,-,-,-,?
O=C(O)c1cnn2c(C(F)(F)F)cc(-c3ccco3)nc12,-,-,-,-
O=C(/C=C/c1ccco1)OC(C(=O)c1ccccc1)c1ccccc1 (stereo not drawn),.,.,-,.
Nc1c(S(=O)(=O)O)cc(Nc2ccc(Nc3nc(Cl)nc(Nc4ccc(S(=O)(=O)O)cc4)n3)c(S(=O)(=O)O)c2)c2c1C(=O)c1ccccc1C2=O,18.9µM,.,-,.
Cc1cccc(C2=NN(c3ccc(Br)cc3)[C@@H](C(=O)N3CCOC3=O)[C@@H]2c2ccc(F)cc2)c1,-,18µM,-,-
O=C1c2ccccc2CC[C@H]1CNCCc1ccc(O)cc1,4.23µM,.,.,.
C=Cc1c(C)c2cc3[nH]c(cc4nc(cc5nc(cc1[nH]2)C(C)=C5CCC(=O)O)C(CCC(=O)O)=C4C)c(C)c3C=C,9.5µM!,32µM,-,.
Cc1ccccc1C1CC(=O)N2CN(Cc3ccccc3)CSC2=C1C#N (stereo not drawn),.,.,-,.
CCC(=O)Nc1cccc(C(=O)/C=C/c2cc(Br)ccc2OC)c1,?,35µM,-,?
Cc1ccc(-c2cc3ccccn3c2C=O)cc1C,.,.,-,.
SMILES,RGS4 inhibitor,A-T KAP1 phos,LDHA inh,Anesthetic bind
C=CCSc1nc2ccccc2n1C(=O)/C=C/c1ccc(OC)c(OC)c1,-,32µM,-,-
Cc1ccc(C(=O)/C=C/Nc2ccc(N(C)C)cc2)cc1C,.,.,-,.
CCCCNC(=S)N/N=C(/C)c1ccccn1,.,.,-,.
O=C(Nc1ccc(-c2nc3cccnc3s2)cc1)c1ccc(Cl)nc1,-,-,-,-
O=C1C=C(Nc2ccccc2)c2ccccc2C1=O,-,35.5µM,-,-
COC(=O)C1=CN(C2CC2)C=C(C(=O)OC)C1c1ccc(C(=O)OC)cc1,-,32µM,-,-
N#CCOc1nc(N2CCOCC2)nc(N2CCOCC2)n1,-,-,-30.7!,-
CC(Nc1ccc2oc(C(C)(C)C)nc2c1)C(=O)N1CCCC1 (stereo not drawn),.,.,-,.
CC1=NN(C(C#N)c2ccc([N+](=O)[O-])cc2)C(C)(C)C1 (stereo not drawn),-,3.55µM,-,-
COc1ccc2c(c1)C(C)CC(C)(C)N2C(=O)CSc1ncn[nH]1 (stereo not drawn),-,20µM,-,-
COC(=O)C1=CN(C(C)c2ccccc2)C=C(C(=O)OC)C1c1cc(OC)c(OC)c(OC)c1 (stereo not drawn),-,7.08µM,-,-
N#Cc1ccc(OCCN2CCCc3ccccc32)cc1,.,.,-,.
CCOc1ccccc1-c1cc(C(=O)O)c2ccccc2n1,.,.,-,.
CCS(=O)(=O)c1ccc2oc(SCC(=O)NC3CCCC(C)C3C)nc2c1 (stereo not drawn),-,-,-,50µM
C=CCn1c(NCCN(C)C)nc2c1c(=O)[nH]c(=O)n2C,.,.,-,.
CCC(=O)Nc1ccc(Cl)c(-c2nc3ccc(C)cc3o2)c1,.,.,-,.
N#Cc1c(-c2csc(-c3no[n+]([O-])c3C#N)c2)no[n+]1[O-],.,.,-,.
CC(C)c1ccccc1NC(=O)C1CC=CCC1 (stereo not drawn),.,.,-,.
Cn1cc(/C=C2/CC(=O)N(c3ccc(C(=O)O)cc3)C2=O)c2ccccc21,.,.,-,.
Cc1ccc(-c2nc(CS(=O)(=O)CC(=O)NCc3ccccc3C)c(C)o2)cc1,.,.,-,.
Cc1ccc(C)c(NCc2ccccn2)c1,.,.,-,.
C=CC[C@H]1Cc2c(Br)cc(Br)c(Br)c2[C@H](CC=C)N1,.,.,-,.
COC(=O)c1ccc(C23CC4(C2)[C@H](CN(Cc2ccc(C(F)(F)F)cc2)[C@@H]4c2ccccc2)C3c2ccccc2)cc1 (stereo partly drawn),-,39.8µM,-,-
OC1(CC#CCN2CCCCC2)c2ccccc2-c2ccccc21,-,3.5µM,-,-
CNC(=O)c1[nH]nc2c1CCc1cc(OC)ccc1-2,-,10µM,-,-
SMILES,RGS4 inhibitor,A-T KAP1 phos,LDHA inh,Anesthetic bind
CCc1ccccc1NC(=O)Nc1cn(CC(C)C)c(=O)c2ccccc12,.,.,-,.
CC1=NN(c2ccc(C)c(C)c2)C(=O)/C1=C\C=C\c1ccc([N+](=O)[O-])o1,-,32µM,-,-
Cc1cccc(/C=C/c2ccc3ccccc3n2)c1,.,.,-,.
CCN1CCN(C(=S)Nc2cccc(C(F)(F)F)c2)CC1,-,-,-,-
CCCCc1c(O)c2ccccc2n(CCCC)c1=O,-,-,-,-
COCCNC(=O)c1cn(CCOC)c(=O)c2c1c1ccccc1n2C,-,-,-,-
C[C@H](CO)N1C[C@H](C)[C@@H](CN(C)S(=O)(=O)c2cccc(F)c2)OCc2cn(nn2)CCCC1=O,.,.,-34.3,.
O=[N+]([O-])c1ccc(O)c(/C=N/Nc2nn[nH]n2)c1,-,-,-46,-
O=C(C1=Cc2sc3c(c2CS1)CCCC3)N1CCCCC1,.,.,-,.
CC(C[N+](C)(C)C)OC(=O)C1(c2ccccc2)CCCC1 (stereo not drawn),-,-,-31,-
c1cc(CNCC2CCCO2)c2cc[nH]c2c1 (stereo not drawn),.,.,-,.
COc1ccc(Br)cc1[C@H]1[C@H]2C=CC[C@@H](C)[C@@H]2C(=O)N1Cc1ccccc1,-,40µM,-,-
Cc1cccc(C2=NN(c3ccc(Br)cc3)[C@@H](C(=O)N3CCOC3=O)[C@@H]2c2ccc(Cl)cc2)c1,-,-,-,-
Nc1ccc(-c2nc3cc([N+](=O)[O-])ccc3o2)cc1,-,40µM,-,-
Clc1ccc(C(c2ccccc2Cl)C(Cl)Cl)cc1 (stereo not drawn),-,28µM,-,.
CCOc1cccc(/C=C/c2ccc3cccc(O)c3n2)c1O,-,-,-,-
COc1ccc(NC(=O)c2cc([N+](=O)[O-])ccc2O)cc1,-,-[11.5 µM],-38,-
CC(=O)OC[C@]12CC[C@H]3[C@@](C)(CC[C@H]4C(C)(C)CCC[C@]34C)[C@@H]1C[C@H](C1=CC(=O)O[C@@H]1OC(C)=O)O2,.,39.8µM,.,.
Cc1ccc(-c2[nH]ncc2CNCc2cccnc2)cc1,.,.,-,.
Cc1cccn2c(=O)cc(CSc3ccccc3NC(=O)c3ccccc3Cl)nc12,.,.,-32.3,.
COc1ccc(NC(=O)c2ccc(C3Nc4ccccc4S(=O)(=O)N3)cc2)cc1OC (stereo not drawn),.,.,-,.
